# Screening results: PubChem, SRMLSC
# The list is not random: actives were taken first. Their share in the collection is about 6.8%.
# Spn DPM-DC inh – S. pneumoniae DPM-DC inhibitors, primary screen, biochemical, PK/LDH-coupled NADH fluorescence; diphosphomevalonate decarboxylase (Streptococcus pneumoniae D39); purified DPM-DC; calls only at 10 µM; actives 0.49% (n = 65,000);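 active = the 320 compounds with the highest percent inhibition in the single-dose primary screen, excluding strongly autofluorescent ones, cut at about 32% in these data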;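 note: kinetic rate of NADH fluorescence loss reporting ADP formed by the decarboxylase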
# NADH coupling – inhibitors of PK/LDH coupling enzymes, profiling panel, artefact control, biochemical, MLSMR library; AID 774, 2007; IC50, µM (highest dose often 10 µM), without a hit: top-dose inhibition; coupled PK/LDH NADH assays, four targets; actives 0.02% (n = 65,000);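 active = single-dose screening hits from any of four coupled enzyme assays that gave an IC50 when retested across doses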;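 note: the DPM-DC format reads NADH fluorescence rather than 340 nm absorbance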
# Fluor 339 460 – intrinsic fluorescence of library compounds, ex339/em460 – biochemical, MLSMR library, data from DPM-DC assay, artefact control, profiling panel; compound autofluorescence, ex339/em460 nm, NADH buffer; stronger effect = higher value; 1 = no-compound wells, NADH background; fluorescence fold increase at 10 µM; actives 5.5% (n = 65,000);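 active = at 10 µM, mean starting fluorescence two-fold or more over control wells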;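 note: signal is the first read of a kinetic run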
# Abs 340nm – compound light absorbance at 340 nm, profiling panel, artefact control, biochemical, MLSMR library, data from PS, PMK, MK assays; compound absorbance at 340 nm, fold over control; fold change at 10 µM; 65,000 tested, under 10 active; AID 708, 2007;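 active = at 10 µM dose, initial 340 nm absorbance at least 2 fold that of control wells; inactive = change under 2 fold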;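 note: initial absorbance extrapolated from kinetic A340 decline of NADH oxidation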
# Spn PMK inh – S. pneumoniae PMK inhibitors, primary screen, biochemical, mevalonate pathway, pilot trial included; AID 539, 2006; actives 0.49% (n = 65,000); purified PMK, PK/LDH-coupled NADH absorbance 340 nm; phosphomevalonate kinase (Streptococcus pneumoniae D39); inhibition, % at 10 µM;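 active = top-ranked compounds by inhibition in the single 10 µM screen, taking a fixed number of the strongest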;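 note: 0% = full reaction with DMSO carrier and 100% = background rate without enzyme reaction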
# Spn MK inh – S. pneumoniae MK inhibitors, primary screen, biochemical, PK/LDH-coupled NADH absorbance; actives 0.48% (n = 65,000); inhibition, % at 10 µM; AID 555, 2006; purified MK, PK/LDH-coupled NADH absorbance 340 nm; mevalonate kinase [Streptococcus pneumoniae D39];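 active = ranked among the strongest by inhibition in the single 10 µM screen, a fixed top-ranked set picked for dose follow-up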
# The depositor's hits bear a star; i = inactive; . = no result shown; + = active, no number.
SMILES,Spn DPM-DC inh,NADH coupling,Fluor 339 460,Abs 340nm,Spn PMK inh,Spn MK inh
OC1CN=C2C=CC=CN2C1 (centres undefined),i,13%,2.2*,1,9,4
Cc1cccc(OCCCc2c(C)n[nH]c2C)c1,i,4%,1.1,1,26*,11
N#Cc1nc(-c2cccc3ccccc23)oc1NCCN1CCOCC1,.,14%,3.6*,1.1,15,13
Nc1cc(N)nc(SCC(=O)NCC2CCCO2)n1 (centres undefined),i,6%,1.1,1,8,9
CN(C)c1ccc(C2C=C(c3ccc(Cl)cc3OC(F)F)Nc3ncnn32)cc1 (centres undefined),i,10%,1.6,1,8,8
CCCN1CCN(CCCNC(=O)Cn2nc(-c3ccccc3)ccc2=O)CC1,i,11%,1.1,1,27*,7
O=C(Nc1cnn(Cc2ccccc2)c1)c1cc2nc(-c3ccco3)cc(C(F)(F)F)n2n1,.,11%,3.3*,1.1,5,16
CCc1nnc(NC(=O)CSc2nc3c(c(=O)n2CC)SC(C)C3)s1 (centres undefined),i,4%,1.1,1.1,11,0
COc1ccc(C2C=C(c3ccc(Cl)cc3)Nc3nc(NC(C)=O)nn32)cc1 (centres undefined),.,1%,2.3*,1.1,2,0
CCCC(C)C1C(C#N)=C(N)Oc2cc(C)oc(=O)c21 (centres undefined),i,2%,1.1,0.99,10,3
CN(C)Cc1cc(CCNC(=O)c2ccc(Cl)cc2)ccc1O,i,3%,1.2,0.98,7,3
Cc1ccc(C(=O)N(CC(=O)NC2CCCC2)Cc2cccs2)s1,i,4%,1.1,1,12,1
CC(C)N(C(=O)Nc1ccc2nccnc2c1)C(C)C,.,3%,2.2*,1.1,0,5
CCOC(=O)c1c(C)c(C(=O)NCCCOC(C)C)c(C)n1C,i,6%,1.1,0.98,13,4
COC(=O)c1ccc(-c2nc3ccccc3o2)cc1,.,2%,4.6*,1.1,3,0
Cc1cc(NC(=O)CSc2cn(C)c3ccccc23)no1,i,5%,1.1,1,8,4
Cc1[nH]c2ccccc2c1SCC(=O)N1CCOCC1,i,7%,1.1,1,11,11
Cc1ccc2cc(C#N)c(NCCNC(=O)C3CC3)nc2c1C,i,14%,3.2*,1,6,10
CCCCn1c(=O)[nH]c(=O)c2c1nc(-c1ccc(C#N)cc1)n2C1CCCC1,.,9%,5.2*,1,17,0
Cn1c(SCC(=O)N2CCCCC2)nc2cccnc21,i,7%,1.1,0.99,13,8
CCN(CC)CCNC(=O)c1c(O)c2cc(OC)c(OC)cc2[nH]c1=O,i,9%,2,1,14,0
CCOC(=O)N1CC=C2C(C#N)=C(N)C(C#N)(C#N)[C@H](c3ccsc3)[C@H]2C1,i,12%,1.7,1,19,13
Cc1ccc(O)c(CC(C)C)n1,i,3%,2*,1.1,0,2
O=C(O)c1[nH]c2ccccc2c1NS(=O)(=O)Cc1ccccc1,i,6%,2.4*,1,4,3
O=C(OCc1cc(Cl)ccc1OC(F)F)c1cc(S(=O)(=O)O)ccc1O,.,6%,2.1*,1,11,0
SMILES,Spn DPM-DC inh,NADH coupling,Fluor 339 460,Abs 340nm,Spn PMK inh,Spn MK inh
CCOC(=O)C1(c2nc(N)cs2)COC(=O)C1 (centres undefined),i,7%,1.1,1.1,5,15
CN(C)c1ccc(-c2nnn(CC(=O)N3c4ccccc4CCc4ccccc43)n2)cc1,i,0%,2.6*,1.1,0,0
O=C(Nc1nnc(-c2ccc3c(c2)CCCC3)o1)C1COc2ccccc2O1 (centres undefined),i,4%,1.1,1,10,0
Cc1sc(NC(=O)CSc2nnc(COc3ccccc3)n2C)c(C#N)c1C,i,5%,2.1*,1,17,9
CC(C)c1c(O)nc(SCC(=O)Nc2ccc3c(c2)CCC3)[nH]c1=O,i,3%,1.1,0.97,1,7
CCSc1nnc(NC(=O)CSc2nc3c(c(=O)n2-c2ccccc2OC)SCC3)s1,i,6%,1.1,1.1,17,1
CC(=O)c1ccc(-c2nc3c4ccccc4ccn3c2C(C)=O)o1,.,3%,2.2*,1.2,3,3
COc1cccc(C2NC(=O)NC(O)(C(F)(F)F)C2C(=O)c2cccnc2)c1OC (centres undefined),i,8%,1.2,1,14,11
CCN(CC)CCCNC(CC(=O)O)C(=O)O (centres undefined),i,6%,1.1,1.1,11,7
CC(=O)C(Sc1nc(-c2ccco2)nc2c1c(=O)n(C)c(=O)n2C)C(=O)N(C)C (centres undefined),i,9%,2.2*,1.1,14,3
Cc1cc(C)n2c(Br)c(CSc3nc4ccccc4o3)nc2n1,i,9%,2.6*,1.1,7,0
COc1ccc(OCCC(=O)Nc2cc(C)on2)cc1,i,10%,1.1,1.1,14,15
CCCc1cc(=O)oc2cc3oc(C)c(C)c3cc12,i,2%,1.5,1,6,0
Cn1ccnc1SCC(=O)NC12CC3CC(CC(C3)C1)C2,i,6%,1.1,1,9,10
Cc1nn(-c2ccccc2)c2sc(C(=O)N3CCCCC3)cc12,i,2%,1.2,1,0,6
CCn1ncc2c(OCc3ccc(C#N)cc3)cc(C)nc21,i,1%,1.1,1,0,3
O=C(Nc1ccc2nc(-c3ccco3)c(-c3ccco3)nc2c1)N1CCCCCC1,+,19%,2.7*,1.1,9,16
Cc1csc2ncc(C(=O)Nc3cccc(C(F)(F)F)c3)c(=O)n12,i,10%,1.4,1.1,5,3
O=C(Nc1ccc2oc(=O)ccc2c1)c1cccnc1,i,4%,1.6,1,19,4
COCCCNC(=O)CN(C1CCCCC1)S(=O)(=O)c1ccc(C)cc1,i,11%,1.1,1,30*,2
Cc1cc(C)n2nc(SCC(=O)NCc3ccco3)nc2n1,i,13%,0.97,1,30*,3
